Our source for the Potency, outcome and activity change, positive = activation values is PubChem BioAssay (Tox21).

SMILES strings stand for the structures. Unmarked numbers belong to inactive results. Inconclusive results are not listed. The source made the active and inactive calls. Unless noted, the call rests on the fitted dose curve; in most records, active means well fitted curve in the direction sought with a large enough effect in the repeat runs; inconclusive means weak or mixed curves; inactive means no such curve, though single readings can be large; an effect the other way counts as inactive or inconclusive.

Assay [1] in a line: qHTS assay to identify small molecule agonists of the constitutive androstane receptor (CAR) signaling pathway - cell viability counter screen (AID 1224836). Further: nearly all actives have a fitted effect of over 45% in size. Further: potency means the concentration at half of the fitted maximal effect. The gist of the method: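 Counter screen multiplexed with the CAR reporter readout: HepG2 cells co-transfected with hCAR and the CYP2B6-2.2kb construct receive a 15-concentration compound series and 0.75 uM PK11195 (final), then CellTiter-Fluor fluorescence is read after 23 h.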

A short description of assay [2]: qHTS assay to identify small molecule antagonists of the constitutive androstane receptor (CAR) signaling pathway - cell viability counter screen (AID 1224837). Further: nearly all actives have a fitted effect of over 45% in size. Further: potency means the concentration at half of the fitted maximal effect. In a few lines:
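To flag cytotoxic false antagonists, HepG2 hCAR/CYP2B6-2.2kb cells were treated 23 hr with 15-concentration compound series and 50 nM CITCO at 37 C/5% CO2; CellTiter-Fluor fluorescence was the measured end point.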
Background: qHTS replaces the single test concentration by a dilution series.

In assay [3] the target is Nuclear receptor subfamily 1 group I member 3 (Homo sapiens) (UniProt Q14994). The experiment in a line: qHTS assay to identify small molecule antagonists of the constitutive androstane receptor (CAR) signaling pathway (AID 1224838).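 Further: HepG2 cells stably expressing hCAR with CYP2B6 luciferase reporter stimulated by CITCO; nearly all actives have a fitted effect of over 40% in size.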 Further: potency means the concentration at half of the fitted maximal effect. The gist of the method:
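Human hepatoma HepG2 cells expressing hCAR and a CYP2B6 promoter (2.2 kb) luciferase construct; compound titration (15 points) with 50 nM CITCO final, 24 h at 37 C/5% CO2; luminescence via ONE-Glo after 30 min at room temperature.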

Assay [4] has the same target. The experiment in a line: qHTS assay to identify small molecule agonists of the constitutive androstane receptor (CAR) signaling pathway (AID 1224839). Further: nearly all actives have a fitted effect of over 15% in size. In a few lines: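 A 15-concentration quantitative screen uses HepG2 cells co-transfected stably with human CAR and CYP2B6-2.2kb reporter. Treatment lasts 24 h with 0.75 uM PK11195 final present; ONE-Glo luminescence is the signal.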

Assay [5] can be described thus: qHTS assay to identify small molecule antagonists of the estrogen related receptor signaling pathway with the pleiotropic PPARgamma coactivator (PGC) from Tox21 10K library - cell viability counter screen (AID 1224840; active means well fitted cell-killing curve with a large enough effect in the repeat runs, not every such curve was filed as active; further: nearly all actives have a fitted effect of over 40% in size; further: potency means the concentration at half of the fitted maximal effect). In a few lines:
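Seeded PGC/ERR cells (2,000/well, 6 h, 37 C/5% CO2) get compound by pin tool; 17.5 h incubation at 37 C; CellTiter-Fluor added, 30 min, fluorescence measured.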

Assay [6] in a line: qHTS assay to identify small molecule antagonists of the estrogen related receptor signaling pathway with the pleiotropic PPARgamma coactivator (PGC) from Tox21 10K library (AID 1224841; call rule not given here; further: actives are mostly falling curves and most rising ones were filed inactive; nearly all actives have a fitted effect of over 50% in size; further: potency means the concentration at half of the fitted maximal effect). In a few lines:
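Test chemicals dissolved in DMSO were applied to pre-incubated (6 h) PGC/ERR cells at 2,000 cells/well for an 18 h, 37 C treatment; reporter luminescence was then read using One-Glo.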

Assay [7] in a line: qHTS assay to identify small molecule agonists of the estrogen related receptor signaling pathway with the pleiotropic PPARgamma coactivator (PGC) from Tox21 10K library (AID 1224842). Further: nearly all actives have a fitted effect of over 15% in size. The gist of the method:
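PGC/ERR reporter cells (NTP line) were seeded 2,000 per well, rested 6 h at 37 C/5% CO2, then pin-dosed with compounds in DMSO for 18 h at 37 C; luciferase read by One-Glo luminescence after 30 min at room temperature.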

Assay [8] in a line: qHTS assay to identify small molecule agonists of H2AX (AID 1224845; active means well fitted activation curve with a large enough effect in the signal ratio in the repeat runs, not every such curve was filed as active; the % refers to the signal ratio). The gist of the method:
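Wild-type CHO-K1 cells plated overnight, then exposed 3 hr at 37C to compounds at 15 concentrations (0.76% DMSO). Lysed, then HTRF anti-pH2AX(S139)-cryptate/anti-H2AX-d2 detection after 24 hr at room temperature; emissions 665 and 620 nm.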

Assay [9] in a line: qHTS assay to identify small molecule agonists of the hypoxia (HIF-1) signaling pathway (AID 1224846; active means well fitted activation curve with a large enough effect in the signal ratio in the repeat runs, not every such curve was filed as active; the % refers to the signal ratio). In a few lines:
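Reporter induction in HRE-bla ME-180 cells is taken as agonism: cells sit 5 hrs after plating, receive compounds or DMSO only, incubate 17 hrs at 37C under 5% CO2, and are loaded with CCF4-AM for beta-lactamase FRET measurement.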

A short description of assay [10]: qHTS assay to identify small molecule agonists of H2AX - cell viability counter screen (AID 1224847; calls by dose curve; further: nearly all actives have a fitted effect of over 30% in size; further: potency means the concentration at half of the fitted maximal effect). The gist of the method: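 We seed wild-type CHO-K1 cells overnight, treat them for 3 hr at 37C with compounds in 15-concentration series, and quantify remaining viability by CellTiter-Glo luminescence.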
The nature of assay [11]: qHTS assay to identify small molecule antagonists of the estrogen related receptor (ERR) signaling pathway from Tox21 library (AID 1224848). Further: nearly all actives have a fitted effect of over 50% in size. Further: potency means the concentration at half of the fitted maximal effect. In a few lines:
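Tox21 10K compounds in DMSO tested for ERR pathway antagonism in NTP's ERR cell line; 18 h, 37 C exposure; ONE-Glo luminescence.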

Assay [12] in a line: qHTS assay to identify small molecule agonists of the estrogen related receptor (ERR) signaling pathway from Tox21 library (AID 1224849; calls by dose curve; further: nearly all actives have a fitted effect of over 15% in size). The note with it: ERR reporter cell line, ONE-Glo luciferase, 18 h; at 92.4 µM (top of the series) unless noted. In a few lines: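 Tox21 compounds tested for ERR agonism in an NTP reporter cell line: 18 h treatment at 37 C, then ONE-Glo luminescence.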

Assay [13] can be described thus: qHTS RealTime-Glo MT Cell Viability Assay in HepG2 cells - 24 hour (AID 1224867). Further: nearly all actives have a fitted effect of over 50% in size. Further: potency means the concentration at half of the fitted maximal effect. In a few lines:
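HepG2 cells were seeded at 600 cells/well together with NanoLuc luciferase and a cell-permeant prosubstrate, preincubated 5 h at 37 C/5% CO2, then pin-dosed with compounds in DMSO. Nonlytic luminescence from viable cells was read at each time point.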

The nature of assay [14]: qHTS RealTime-Glo MT Cell Viability Assay in HEK293 cells - 32 hour (AID 1224868). Further: nearly all actives have a fitted effect of over 50% in size. Further: potency means the concentration at half of the fitted maximal effect. The gist of the method:
(§1)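 HEK293 cells were seeded at 600 cells/well together with NanoLuc luciferase and cell-permeant prosubstrate, preincubated 5 h at 37 C/5% CO2, then given compound in DMSO by pintool. Luminescence from viable-cell prosubstrate reduction was read repeatedly over 40 h.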

A short description of assay [15]: A CellTox Green Cytotoxicity Assay to monitor cytotoxicity in HEK293 cells - 0 hour (AID 1224869). Further: nearly all actives have a fitted effect of over 50% in size. The gist of the method: (§2)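 Tox21 screen in HEK293: membrane-impermeant cyanine dye fluoresces on binding dead-cell DNA; compound pinned 5 h post-seeding, plates held at 37 C, signal read repeatedly through 40 h.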
A short description of assay [16]: qHTS RealTime-Glo MT Cell Viability Assay in HepG2 cells - 40 hour (AID 1224870). Further: nearly all actives have a fitted effect of over 50% in size. In a few lines: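 HepG2 cells mixed with RealTime-Glo MT reagents (NanoLuc plus cell-permeant prosubstrate) were seeded at 600 cells/well, incubated 5 h at 37 C/5% CO2, then pinned with compounds in DMSO; nonlytic luminescence tracked viability during 40 h treatment.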
Assay [17] is described as follows: A CellTox Green Cytotoxicity Assay to monitor cytotoxicity in HEK293 cells - 40 hour (AID 1224871). Further: nearly all actives have a fitted effect of over 45% in size. In a few lines: as §2
Assay [18] in a line: qHTS RealTime-Glo MT Cell Viability Assay in HEK293 cells - 16 hour (AID 1224872). Further: nearly all actives have a fitted effect of over 50% in size. Further: potency means the concentration at half of the fitted maximal effect. In a few lines:
as §1

The target in assay [19] is Thyrotropin receptor (Homo sapiens) (UniProt P16473). Briefly: qHTS assay to identify small molecule agonists of the thyroid stimulating hormone receptor (TSHR) signaling pathway (AID 1224843; calls by dose curve; further: nearly all actives have a fitted effect of over 45% in size). In a few lines: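 Using 15 concentrations per compound in triplicate, cAMP production was monitored in TSHR-HEK293 cells after 30 min compound incubation at RT; HTRF reagents followed, with fluorescence intensity recorded after 1 h.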
Sequence of Thyrotropin receptor (Homo sapiens) (P16473 whole entry, looked up): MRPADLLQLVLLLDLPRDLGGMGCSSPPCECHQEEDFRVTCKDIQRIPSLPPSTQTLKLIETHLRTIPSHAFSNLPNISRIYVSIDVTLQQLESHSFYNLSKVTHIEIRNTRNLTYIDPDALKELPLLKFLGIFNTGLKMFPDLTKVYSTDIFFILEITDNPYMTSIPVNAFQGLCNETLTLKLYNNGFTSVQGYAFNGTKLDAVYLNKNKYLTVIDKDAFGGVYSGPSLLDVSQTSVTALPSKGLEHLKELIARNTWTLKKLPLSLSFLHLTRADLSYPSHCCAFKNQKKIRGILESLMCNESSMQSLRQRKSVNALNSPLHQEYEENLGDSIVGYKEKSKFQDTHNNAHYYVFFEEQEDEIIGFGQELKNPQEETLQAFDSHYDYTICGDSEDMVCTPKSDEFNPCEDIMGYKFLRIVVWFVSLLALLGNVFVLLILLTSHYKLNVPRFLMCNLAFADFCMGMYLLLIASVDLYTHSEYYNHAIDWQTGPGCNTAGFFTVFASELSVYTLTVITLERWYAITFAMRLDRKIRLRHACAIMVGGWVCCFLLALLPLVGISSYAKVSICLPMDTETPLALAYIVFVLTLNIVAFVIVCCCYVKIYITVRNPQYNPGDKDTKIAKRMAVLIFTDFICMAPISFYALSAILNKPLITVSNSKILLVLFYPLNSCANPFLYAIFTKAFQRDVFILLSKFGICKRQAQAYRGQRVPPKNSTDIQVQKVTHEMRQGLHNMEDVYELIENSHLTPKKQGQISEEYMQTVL

Assay [20] in a line: qHTS assay to identify small molecule agonists of the hypoxia (HIF-1) signaling pathway - cell viability counter screen (AID 1224844; calls by dose curve; further: nearly all actives have a fitted effect of over 50% in size). In a few lines: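 HRE-bla ME-180; 0.5% dFBS; cpd 17 h, 37C, 5% CO2; CellTiter-Glo lum., 30 min RT, post-FRET read, same wells.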
On the % scale 0 is the no-effect control and ±100 the full control effect.

Sequence of Nuclear receptor subfamily 1 group I member 3 (Homo sapiens) (Q14994 whole entry, looked up): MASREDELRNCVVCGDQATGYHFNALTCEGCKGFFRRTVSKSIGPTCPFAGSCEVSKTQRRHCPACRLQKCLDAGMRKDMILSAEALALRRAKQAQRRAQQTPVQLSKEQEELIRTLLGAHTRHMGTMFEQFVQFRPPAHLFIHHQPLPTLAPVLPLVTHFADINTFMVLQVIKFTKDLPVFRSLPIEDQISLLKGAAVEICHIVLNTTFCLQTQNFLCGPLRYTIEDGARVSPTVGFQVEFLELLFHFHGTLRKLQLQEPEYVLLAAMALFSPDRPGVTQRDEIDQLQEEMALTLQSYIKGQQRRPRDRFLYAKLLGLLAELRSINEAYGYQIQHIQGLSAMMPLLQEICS

For the compound `CCCCCCCCCCCCCOP(=O)(O)O`, the Potency result in [1], in [2], in assay [3], in [4], in assay [5] and in [6] was “inactive” throughout. For the same compound, the Potency result in assay [7], in [8], in assay [10], in assay [11], in assay [13] and in assay [14] was “inactive” in each case. For the same compound, the Potency result in assay [15], in assay [16], in [17] and in [18] was “inactive” in each case. Moreover, the compound was called inactive in assay [9]. Besides, the activity change, positive = activation in assay [12] is -2%.
Turning to `Cc1c(C(=O)O)cccc1[N+](=O)[O-]`, the Potency entry in assay [1], in assay [2], in assay [3], in assay [4], in assay [5] and in assay [19] was “inactive” each time. Moreover, the Potency entry in [20], in assay [8], in [10], in assay [13], in assay [14] and in [15] was “inactive” throughout. Besides, the Potency result in [16], in assay [17] and in [18] was “inactive” throughout. For the same compound, the call in assay [9] was inactive.
`CCCC(=O)OCC(COC(=O)CCC)OC(=O)CCC`: the Potency result in assay [1], in [2], in assay [3], in [4], in assay [5] and in [6] was “inactive” throughout. In addition, the Potency entry in assay [7], in [20], in [8], in [10], in assay [11] and in assay [14] was “inactive” in each case. For the same compound, the Potency result in assay [15], in assay [16], in assay [17] and in assay [18] was “inactive” each time. Also, the outcome in assay [9] was inactive. The activity change, positive = activation in [12] was -2.08%.
In the case of `O=C1c2c(O)ccc([N+](=O)[O-])c2C(=O)c2c([N+](=O)[O-])ccc(O)c21`, the Potency is 24.1 µM (active) in [1]; 24.1 µM (active) in assay [2]; 24.1 µM (active) in [3]; 30.4 µM (active) in assay [5]; 9.6 µM (active) in assay [6]; 50 µM (active) in [10]. Moreover, the Potency in assay [11] was 15.2 µM (active); in [13], 38.5 µM (active); in [14], 24.3 µM (active); in [18], 13.7 µM (active). Further, the Potency result in assay [4], in assay [7] and in [15] was “inactive” each time. Further, the activity change, positive = activation in assay [12] is -80%.
For the compound `COc1cccc(CCc2ccccc2OCC(CN(C)C)OC(=O)CCC(=O)O)c1` (stereo not given), the Potency result in [1], in [2], in assay [3], in assay [4], in assay [5] and in [6] was “inactive” throughout. Further, the Potency result in [7], in assay [19], in assay [10], in assay [11], in assay [13] and in assay [15] was “inactive” in each case. For the same compound, the Potency result in [16] and in [18] was “inactive” throughout. Also, the activity change, positive = activation in [12] was -1.11% [at 42.5 µM].
As for `OCCCc1cccnc1`, the Potency entry in [1], in assay [2], in assay [3], in assay [4], in [5] and in assay [19] was “inactive” throughout. Besides, the Potency entry in assay [20], in assay [8], in assay [10], in [13], in assay [15] and in assay [18] was “inactive” each time. The outcome in assay [9] was inactive.
For `O=CC1CC1`, the Potency result in assay [1], in assay [2], in [3], in assay [4], in [5] and in assay [19] was “inactive” each time. Moreover, the Potency entry in assay [20], in assay [8], in [10], in assay [13], in assay [14] and in assay [15] was “inactive” throughout. Further, the Potency result in [16], in assay [17] and in assay [18] was “inactive” each time. For the same compound, the outcome in assay [9] was inactive.
